Screen size: about 310,000 compounds; about 2,200 (0.71%) showed an effect of 50% or more. Effects have a minus sign here. Many of the other results were omitted from the sample, so strong results are more common in it than they were.
Each compound was assayed against human ether-à-go-go-related gene (hERG) potassium channel (human, UniProt Q12809) (assay: primary screen, population patch clamp on CHO cells stably expressing hERG; higher = less effect of the substance).
Experimental: Briefly, Chinese hamster ovary (CHO) cells stably expressing the hERG channel were dislodged from tissue culture flasks and dispensed into PPC plates. […] During the recording, background leak currents were estimated by a 100 ms step to -80 mV from an initial holding potential of -70 mV and subtracted from the subsequent current measurement. The campaign was conducted in two phases using slight differences in recording protocol. In the first phase, the initial voltage pulse used a 100 ms step to -30 mV from a holding potential of -70 mV, a 2 s conditioning step to +25 mV, and a 2 s test step to -30 mV. During the second phase of the screen, the potential during the conditioning step was raised to +45 mV. In both phases of the campaign, a secondary voltage pulse was applied using the same parameters as the second phase initial pulse. The initial and secondary pulses were applied in the absence of compound, and upon application of 1 μM and 10 μM test concentrations. Small molecule effects on hERG current density were quantified by […].

human ether-à-go-go-related gene (hERG) potassium channel, sequence (Q12809 whole entry, looked up): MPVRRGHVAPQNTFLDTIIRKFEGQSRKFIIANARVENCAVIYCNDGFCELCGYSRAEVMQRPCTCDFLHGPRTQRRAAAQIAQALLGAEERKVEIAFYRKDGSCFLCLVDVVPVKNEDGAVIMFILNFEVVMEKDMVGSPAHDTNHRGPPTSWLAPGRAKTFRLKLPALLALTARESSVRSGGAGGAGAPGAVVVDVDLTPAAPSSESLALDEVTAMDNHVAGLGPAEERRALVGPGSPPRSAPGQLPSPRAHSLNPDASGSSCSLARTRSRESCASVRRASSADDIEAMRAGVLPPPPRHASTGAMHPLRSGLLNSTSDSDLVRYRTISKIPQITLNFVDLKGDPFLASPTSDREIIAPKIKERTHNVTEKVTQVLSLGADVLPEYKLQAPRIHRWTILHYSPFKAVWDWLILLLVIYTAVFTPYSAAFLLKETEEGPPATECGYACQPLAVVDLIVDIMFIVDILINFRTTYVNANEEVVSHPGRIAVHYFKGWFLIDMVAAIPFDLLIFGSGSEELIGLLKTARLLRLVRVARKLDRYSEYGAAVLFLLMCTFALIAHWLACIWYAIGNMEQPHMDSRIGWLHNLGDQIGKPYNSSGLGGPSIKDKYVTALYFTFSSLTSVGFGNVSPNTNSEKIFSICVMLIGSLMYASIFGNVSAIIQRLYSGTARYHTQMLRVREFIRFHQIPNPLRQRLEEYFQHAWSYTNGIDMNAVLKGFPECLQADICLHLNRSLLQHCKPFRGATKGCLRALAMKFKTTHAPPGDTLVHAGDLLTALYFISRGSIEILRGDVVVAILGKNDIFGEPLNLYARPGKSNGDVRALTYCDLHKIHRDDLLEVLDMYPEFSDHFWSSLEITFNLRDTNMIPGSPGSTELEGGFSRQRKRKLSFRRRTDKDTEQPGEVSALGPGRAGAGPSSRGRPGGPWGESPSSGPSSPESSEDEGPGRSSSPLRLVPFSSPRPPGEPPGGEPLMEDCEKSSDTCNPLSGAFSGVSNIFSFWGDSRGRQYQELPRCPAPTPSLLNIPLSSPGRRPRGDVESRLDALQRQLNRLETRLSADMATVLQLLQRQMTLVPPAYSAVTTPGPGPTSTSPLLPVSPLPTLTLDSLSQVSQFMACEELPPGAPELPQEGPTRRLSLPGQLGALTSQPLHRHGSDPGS

Row | SMILES | hERG current change (%, negative = inhibition) at 1uM
1 | Cc1cc(C)n2c(SCC(=O)NC3CCCC(C)C3C)nnc2n1 (stereo not drawn) | 12.4%
2 | Cc1ccc(S(=O)(=O)c2cc3c(=O)n4cccc(C)c4nc3n(CC3CCCO3)c2=N)cc1C (stereo not drawn) | 12.9%
3 | COc1ccc(OCC(O)CN2CCc3ccccc3C2)cc1.Cl (stereo not drawn) | -2.53%
4 | COc1ccc(CCn2c(=N)c(C(=O)N3CCN(C)CC3)cc3c(=O)n4ccccc4nc32)cc1 | -2.76%
5 | CCN1CCCC1CN(Cc1cc2ccc(C)cc2[nH]c1=O)C(=S)Nc1cccc(OC)c1 (stereo not drawn) | -44%
6 | Cc1cc(Cl)cc(Br)c1OCCCCn1cncn1 | -0.515%
7 | CC1CCN(CCCOc2ccc(OCc3ccccc3)cc2)CC1.O=C(O)C(=O)O | -14.1%
8 | Cc1ccc(-c2ccc(/C=C3\SC(N4CCOCC4)=NC3=O)o2)cc1 | -54.6%
9 | COc1ccc(-n2c(-c3cccc(C)c3[N+](=O)[O-])n[nH]c2=S)cc1 | 7.34%
10 | CC(Nc1nc(N2CCCC2)nc2ccccc12)c1ccccc1 (stereo not drawn) | -84.6%
11 | Cc1cc(OCCN2CCOCC2)ccc1[N+](=O)[O-].O=C(O)C(=O)O | 10.6%
12 | CCN(CC)CCOC(=O)c1ccc(N/C=C(/C#N)c2nc(-c3cccc(OC)c3)cs2)cc1 | 13.7%
13 | Oc1c(Cl)cc(Cl)cc1C=Nc1ccc2c(c1)OCCO2 | 16%
14 | CC(Nc1nc(N2CCN(CCO)CC2)nc2ccccc12)c1ccccc1 (stereo not drawn) | -25.9%
15 | CC(C1CC2CCC1C2)n1c(COc2ccccc2F)nnc1SCC(N)=O (stereo not drawn) | -1.9%
16 | C=CCn1cc(CN2CCC(C(=O)Nc3cccc(-c4cccc(Cl)c4)c3)CC2)c(C)n1 | -30%
17 | CCCCNc1ccccc1C(=O)OCC(=O)Nc1ccc(S(N)(=O)=O)cc1 | 0.586%
18 | O=C(CN1CCN(c2ccc(F)cc2)CC1)Nc1ccc2c(c1)OCCO2 | 14.1%
19 | C/C=C\C(=O)Nc1cccc(C2=NOC3(C2)C[C@@H](C(N)=O)N(C(=O)c2ccccc2)C3)c1 (stereo partly drawn) | 11.6%
20 | CCOC(=O)N1CCN(C(=O)C2CCCN(Cc3nc(-c4ccc(Cl)cc4)oc3C)C2)CC1 (stereo not drawn) | -57.7%
21 | Cc1ccsc1C(=O)C1CCCN(Cc2ccn[nH]2)C1 (stereo not drawn) | 9.05%
22 | COc1ccc(Nc2c3c(nc4ccccc24)CCCC3)cc1OC | -78%

Row | SMILES | hERG current change (%, negative = inhibition) at 1uM
23 | COc1ccc(C)cc1C1=Nc2ccccc2C1(C)C | 13.4%
24 | COc1ccc(CN(C(=O)CN2C(=O)c3ccccc3S2(=O)=O)C(C(=O)NCC2CCCO2)c2ccco2)cc1 (stereo not drawn) | -2.31%
25 | COc1cc(C2CC(=O)Nc3cc(C)c(C)cc32)cc(OC)c1OC (stereo not drawn) | 14.3%
26 | CCOC(=O)C1(CCOc2ccccc2)CCN(Cc2ccccc2OC)CC1 | -37.2%
27 | O=C(C1CCN(CCCc2ccccc2)CC1)N(CCc1ccccc1)Cc1ccccc1.O=C(O)C(=O)O | -75%
28 | O=C(Nc1ccccc1)c1cc2ccccc2o1 | 8.25%
29 | O=C(CN1CCC(n2nnc3cc(C(F)(F)F)ccc32)CC1)NCc1cccs1 | -56.9%
30 | CSc1ccc(C(=O)C2CCCN(CCCn3cccn3)C2)cc1 (stereo not drawn) | -78.3%
31 | CCOC(=O)C1(Cc2ccccc2)CCCN(Cc2ccc(OCC)c(CO)c2)C1 (stereo not drawn) | 4.54%
32 | COc1ccc(N=C2SC(CC(=O)Nc3ccccc3)C(=O)N2CCN2CCOCC2)cc1 (stereo not drawn) | 3.66%
33 | COc1ccc(OC)c(S(=O)(=O)N2CCC(C(=O)NCc3ccccc3OC)CC2)c1 | 3.09%
34 | Cc1cc(C)n2c(SC(C)C(=O)NC3(C#N)CCCCC3)nnc2n1 (stereo not drawn) | 11.7%
35 | O=C(O)/C=C\C(=O)O.c1ccc(Sc2ccccc2CN2CCCC2)cc1 | -11.3%
36 | COc1ccccc1N1CCN(C(=O)c2cc(=O)c3cc(C)ccc3o2)CC1 | -8.99%
37 | CCCNC(=O)C1CCN(c2cc(-c3ccccc3)nc3ncnn23)CC1 | -65.6%
38 | CC(C)(C)NC(=O)c1c(F)c(F)c(F)c(F)c1F | 4.34%
39 | C[C@@H]1CC=C[C@H]2[C@H]1C(=O)N(Cc1ccccc1)[C@H]2c1ccc(-c2ccoc2)cc1F | 17.9%
40 | C=CCC1c2cccc(C(=O)O)c2C(=O)N1c1cccc(C)c1 (stereo not drawn) | 11.5%
41 | COc1ccc(NC(=O)c2cc3c(=O)n4ccccc4nc3n2C)cc1OC | 11.4%
42 | COCCNC(=O)c1ccccc1NC(=O)c1ccc(OC)c(OC)c1 | 4.05%
43 | CCOC(=O)Cc1nc2ccccc2o1 | 9.03%
44 | O=c1c2ccccc2nnn1CSc1nnc2ccccn12 | 6.78%

Row | SMILES | hERG current change (%, negative = inhibition) at 1uM
45 | CCCCCc1nnc(NC(=O)C2=COCCO2)s1 | 6.91%
46 | COCCCNC(=O)Cn1c(=O)n(CCCCCC(=O)Nc2ccccc2)c(=O)c2sccc21 | 14%
47 | CCOC(=O)Cc1nnc(-c2ccccc2)o1 | 5.78%
48 | CCOc1ccc(CN2CCN(C(=O)c3ccccc3)CC2)cc1 | -1.03%
49 | CN(c1ccc(C(=O)NCCSCc2ccc(Cl)cc2)cc1)S(=O)(=O)c1ccccc1 | 14.1%
50 | COc1cccc(OC)c1OCCCN1CCC(Cc2ccccc2)CC1.O=C(O)C(=O)O | -79.3%
51 | Cn1c(=O)c2c(nc(SCCN3CCOCC3)n2Cc2ccccc2Cl)n(C)c1=O | -8.97%
52 | O=C(Nc1ccnn1C1CCN(C2CCC2)CC1)c1ccccc1Cl | -28.4%
53 | COc1ccc(C(=O)N2CCN(Cc3ccccn3)CC2)cc1.O=C(O)C(=O)O | 3.65%
54 | O=C(c1ccco1)N1CCN(CCOc2ccccc2)CC1 | 10.3%
55 | O=C(N/C(=C\c1ccccc1)C(=O)N1CCOCC1)c1cccc(Br)c1 | 18.8%
56 | CC(C)C(C)NC(=O)CSc1nnc(-c2c[nH]c3ccccc23)o1 (stereo not drawn) | 4.32%
57 | Cl.c1ccc(CN2CCN(CCN3CCn4c3nc3ccccc34)CC2)cc1 | -62.3%
58 | N#Cc1ccc(N2CCCNCC2)nc1 | -90.9%
59 | O=C(Nc1ccc(-c2csc(-c3ccccc3)n2)cc1)c1ccccc1Cl | 16.9%
60 | Cl.NC(=O)c1ccc(OCCC(O)N2CC=C(c3ccc(F)cc3)CC2)cc1 (stereo not drawn) | -53%
61 | [Cl-].[NH3+]CCCn1c(C(=O)c2ccc(Cl)cc2)c2ccc(C(F)(F)F)cc2[n+]1[O-] | -80.9%
62 | O=C(COc1ccc(-n2cnnn2)cc1)NCCc1ccc(F)cc1 | -5.74%
63 | O=C(c1cn(-c2ccccc2)nc1-c1cccs1)N1CCOCC1 | 4.92%
64 | C=CCn1c(SCC(=O)NNC(=O)Nc2ccc(C)cc2)nnc1-c1ccccc1 | 1.92%
65 | Cc1ccccc1CN1C[C@@H]2C[C@@H](c3cn[nH]c3-c3ccc(F)cc3)N3CCC[C@@]23C1=O | -12.9%
66 | CCOC(=O)c1sc(NC(=O)CCN2CCN(CC)CC2)c(C(=O)OCC)c1C | -59.8%

Row | SMILES | hERG current change (%, negative = inhibition) at 1uM
67 | CCN(CC)CCN(C(=O)C1=COCCO1)c1nc2ccc(C)cc2s1.Cl | -34%
68 | O=C(CCN1C(=O)c2ccccc2C1=O)NC(=S)Nc1ccccc1Cl | 5.29%
69 | O=C(Cc1ccccc1)N1CCN(C/C=C/c2ccccc2)CC1 | -6.02%
70 | COCc1nc(-c2ccc(-c3ccc(C)cc3)nc2OC)no1 | 4.81%
71 | CNC(=S)NNC(=O)c1cccc(N(C)C)c1 | 2.36%
72 | COc1ccc(Nc2nc(N)nc(CN3CCC(C)CC3)n2)cc1 | -50.7%
73 | O=C(C[n+]1ccc(C(=O)NCc2ccccc2)cc1)c1ccc(OC(F)F)cc1.[Br-] | -81.2%
74 | O=C(COc1ccccc1[N+](=O)[O-])NCC1(N2CCCCC2)CCCCC1 | -4.91%
75 | Cc1ccc(S(=O)(=O)Nc2ccc3c(c2)nc(CCN2CCN(c4ccccn4)CC2)n3C)cc1 | -80.7%
76 | Cc1ccc(S(=O)(=O)NC(C)C(=O)NC2CCCCCC2)cc1 (stereo not drawn) | -2.05%
77 | CCN1CCN(c2nc(-c3ccccc3)nc3ccccc23)CC1 | -30.4%
78 | Cc1cc(NC(=O)CCN2CCN(Cc3ccccc3)CC2)ccc1Br.Cl | 7.35%
79 | Cc1ccc(S(=O)(=O)N2CCN(C(=O)CSc3ncc(C(F)(F)F)cc3Cl)CC2)cc1 | 11.1%
80 | COc1ccc(OC)c(CN2CCN(C(=O)Cc3ccccc3)CC2)c1.O=C(O)C(=O)O | 17.6%
81 | COCCCNC(=O)c1ccc2c(c1)OCO2 | -2.46%
82 | O=C(NC1CC2CCCC(C1)N2S(=O)(=O)c1ccccc1)c1ccccc1 (stereo not drawn) | -9.46%
83 | Cc1cc(N2CCN(c3ccccc3Cl)CC2)n2cc(-c3ccccc3)nc2n1 | -2.03%
84 | Cc1cccn2c(=O)c3cc(C(=O)NC4CCCC4)sc3nc12 | 2.15%
85 | O=c1cc(-c2ccccc2F)oc2ccccc12 | 2.56%
86 | COc1cc2c(cc1OC)CN(Cc1cc(=O)n3c(-c4ccccc4)csc3n1)CC2 | 14.9%
87 | O=C(CCn1c(=O)c2sccc2n(Cc2cc(=O)n3ccccc3n2)c1=O)NCc1ccco1 | -25.1%

Source: publication PMC4336329 (PLoS ONE, 2015)
